Assay [1] is described as follows: antimalarial activity against Dd2 strain (AID 2302;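 active means growth inhibition above 50% at the single 2 µM test dose, taken to imply half-maximal potency below 2 µM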;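 further: 0% = DMSO untreated growth and 100% = chloroquine plus artemisinin killed control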). The following applies: P. falciparum Dd2 in RBCs, LDH growth readout, 72 h; at 2 µM; hits give high values.
A short description of assay [2]: human hepatoma cell viability loss – ATP luminescence, cytotoxicity control for P. falciparum antimalarial project, primary screen (AID 2303;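 active means inhibition above 50%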;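 further: 0% = DMSO wells and 100% = digitonin-killed cells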). The following applies: HepG2 viability, 24-48 h, at 10 µM, hits give high values.
Assay [3] has as its target L-lactate dehydrogenase (Plasmodium falciparum (isolate CDC / Honduras)) (UniProt Q27743). The experiment in a line: PfLDH activity inhibition – cell lysate, 3D7 strain, counter-screen for P. falciparum growth inhibition project (AID 2304).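 Further: 0% = vehicle and 100% = reference inhibitor.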 To be noted: P. falciparum 3D7 crude extract, LDH APAD/NBT absorbance; at 2 µM; hits give high values.
A short description of assay [4]: inhibition of 3D7 malaria parasite growth – strain 3D7 (AID 2306).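 Further: 0% = DMSO wells and 100% = chloroquine plus artemisinin control wells.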 The following applies: P. falciparum 3D7 erythrocytic growth, LDH absorbance, 72 h; at 2 µM; hits give high values.
Assay [5] deals with Calcium-dependent protein kinase 1 (Plasmodium falciparum (isolate 3D7)) (UniProt P62344). The experiment in a line: PfCDPK1 kinase inhibitors, biochemical, TCAMS library (AID 1159585; cut-off not given, nearly all actives have IC50 up to about 0.98 µM;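 further: inhibitors leave more ATP so luminescence rises with inhibition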). To be noted: recombinant PfCDPK1, Kinase-Glo ATP depletion luminescence.
The target of assay [6] is Plasmodium falciparum protein kinase 6 (PK6, PF3D7_1337100) (UniProt Q8IDW1). The experiment in a line: PfPK6 kinase inhibitors, biochemical, TCAMS library (AID 1159586). The following applies: recombinant PfPK6, Kinase-Glo ATP depletion luminescence.
The target in assay [7] is Protein kinase 7 (PK7), Plasmodium falciparum 3D7 (PF3D7_0213400) (UniProt Q7YTF7). The experiment in a line: inhibition of Plasmodium PK7 catalytic activity – biochemical, TCAMS antimalarial set, Kinase-Glo luminescence (AID 1159587). To be noted: recombinant PfPK7, Kinase-Glo ATP depletion luminescence.
Assay [8] deals with Calcium-dependent protein kinase 4 (Plasmodium falciparum (isolate 3D7)) (UniProt Q8IBS5). The experiment in a line: PfCDPK4 kinase inhibitors, biochemical, TCAMS library (AID 1159588; cut-off not given, nearly all actives have IC50 up to about 0.91 µM). The following applies: recombinant PfCDPK4, Kinase-Glo ATP depletion luminescence.

“And” between values parts separate entries of the source, which are not always exact repeats. Identical values can stand only once. Unmarked numbers belong to inactive results. For some of these results: Entries with a potency or affinity are not part of this list. The source made the active and inactive calls. Unless noted, how the calls were made is not given here.

Sequence of Protein kinase 7 (PK7), Plasmodium falciparum 3D7 (PF3D7_0213400) (Q7YTF7 1-343): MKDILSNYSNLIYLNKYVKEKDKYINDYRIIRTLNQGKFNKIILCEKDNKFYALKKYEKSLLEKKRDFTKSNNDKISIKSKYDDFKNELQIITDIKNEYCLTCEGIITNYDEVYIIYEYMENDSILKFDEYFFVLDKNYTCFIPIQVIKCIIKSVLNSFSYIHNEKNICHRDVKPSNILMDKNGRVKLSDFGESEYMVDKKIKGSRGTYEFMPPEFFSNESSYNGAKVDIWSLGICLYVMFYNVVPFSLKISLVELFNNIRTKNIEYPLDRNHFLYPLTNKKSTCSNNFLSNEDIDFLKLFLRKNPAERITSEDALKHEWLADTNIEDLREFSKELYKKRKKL
Sequence of Calcium-dependent protein kinase 4 (Plasmodium falciparum (isolate 3D7)) (Q8IBS5 whole entry, looked up): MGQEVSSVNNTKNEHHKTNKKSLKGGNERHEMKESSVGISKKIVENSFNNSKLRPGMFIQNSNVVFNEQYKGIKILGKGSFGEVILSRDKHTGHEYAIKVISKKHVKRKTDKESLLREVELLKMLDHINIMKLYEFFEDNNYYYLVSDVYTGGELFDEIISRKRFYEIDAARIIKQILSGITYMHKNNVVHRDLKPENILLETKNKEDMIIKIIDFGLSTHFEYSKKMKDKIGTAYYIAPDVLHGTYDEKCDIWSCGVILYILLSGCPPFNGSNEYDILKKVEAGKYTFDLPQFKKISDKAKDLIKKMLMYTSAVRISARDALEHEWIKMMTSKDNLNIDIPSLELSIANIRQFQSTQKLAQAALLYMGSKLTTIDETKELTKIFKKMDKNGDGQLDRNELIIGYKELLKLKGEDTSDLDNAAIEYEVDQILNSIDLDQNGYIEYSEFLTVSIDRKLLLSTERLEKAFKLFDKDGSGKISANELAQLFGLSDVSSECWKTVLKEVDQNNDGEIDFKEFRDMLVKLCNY
Sequence of Plasmodium falciparum protein kinase 6 (PK6, PF3D7_1337100) (Q8IDW1 1-305): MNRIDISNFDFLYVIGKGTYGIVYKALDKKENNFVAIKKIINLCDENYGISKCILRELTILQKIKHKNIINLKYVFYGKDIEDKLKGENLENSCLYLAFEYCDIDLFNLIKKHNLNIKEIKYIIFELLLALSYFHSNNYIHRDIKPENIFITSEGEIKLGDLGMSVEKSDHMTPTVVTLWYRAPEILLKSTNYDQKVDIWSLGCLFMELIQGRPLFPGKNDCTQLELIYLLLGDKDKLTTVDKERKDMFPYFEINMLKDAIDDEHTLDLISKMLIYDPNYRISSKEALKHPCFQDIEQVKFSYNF
Sequence of L-lactate dehydrogenase (Plasmodium falciparum (isolate CDC / Honduras)) (Q27743 whole entry, looked up): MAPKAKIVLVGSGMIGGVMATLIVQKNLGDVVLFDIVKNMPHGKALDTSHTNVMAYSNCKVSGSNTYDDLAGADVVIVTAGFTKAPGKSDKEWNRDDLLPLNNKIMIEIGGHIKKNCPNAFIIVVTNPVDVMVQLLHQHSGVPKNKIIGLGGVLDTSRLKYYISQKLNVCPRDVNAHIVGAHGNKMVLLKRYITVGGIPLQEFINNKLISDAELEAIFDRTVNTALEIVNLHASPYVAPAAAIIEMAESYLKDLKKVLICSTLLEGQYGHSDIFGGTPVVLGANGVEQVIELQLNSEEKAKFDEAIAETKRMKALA
Sequence of Calcium-dependent protein kinase 1 (Plasmodium falciparum (isolate 3D7)) (P62344 whole entry, looked up): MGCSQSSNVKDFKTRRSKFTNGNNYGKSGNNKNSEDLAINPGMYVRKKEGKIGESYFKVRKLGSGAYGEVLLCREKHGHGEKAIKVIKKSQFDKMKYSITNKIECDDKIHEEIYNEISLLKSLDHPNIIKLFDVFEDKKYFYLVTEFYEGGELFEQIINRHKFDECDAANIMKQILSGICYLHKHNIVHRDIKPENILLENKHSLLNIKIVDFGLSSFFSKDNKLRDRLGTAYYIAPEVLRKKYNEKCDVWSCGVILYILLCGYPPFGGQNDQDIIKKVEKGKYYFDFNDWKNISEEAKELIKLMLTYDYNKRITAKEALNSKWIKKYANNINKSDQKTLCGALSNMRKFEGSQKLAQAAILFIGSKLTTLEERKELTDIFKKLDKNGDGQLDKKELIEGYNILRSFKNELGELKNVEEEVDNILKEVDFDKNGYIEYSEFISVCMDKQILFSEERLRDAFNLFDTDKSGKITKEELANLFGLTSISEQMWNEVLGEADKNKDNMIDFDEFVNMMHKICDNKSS

Take `COc1cccc(O)c1CNCC(O)c1cccc(C(F)(F)F)c1` (centres undefined): the growth inhibition in assay [1] is 96% (active); in assay [4] it was 98% (active). The inhibition is 31% in assay [2] and 4% in assay [3]. Also, the result in assay [5], in assay [6], in assay [7] and in assay [8] was inactive.
Turning to `CS(=O)(=O)Nc1ccc2[nH]cc(C3CCN(CC4CCC(NC(=O)/C=C/c5ccccc5Cl)CC4)CC3)c2c1` (centres undefined), the growth inhibition in assay [1] was 7%; in assay [4], 96% (active). Also, the inhibition in assay [2] was 12%; in assay [3], 2%. Moreover, the outcome in assay [5], in assay [6], in assay [7] and in assay [8] was inactive.
As to `C/C=C1\CN2CC[C@H]1C[C@@H]2[C@@H](O)c1ccnc2ccc(O)cc12`, the growth inhibition in assay [1] was -1%; in assay [4] it was 98% (active). The inhibition in assay [2] is -10%; in assay [3], -4%. For the same compound, the outcome in assay [5], in assay [6], in assay [7] and in assay [8] was inactive.
For the compound `O=C(/C=C/c1cccc(Cl)c1)NC1CCC(CN2CCC(c3c[nH]c4ccccc34)CC2)CC1` (centres undefined), the growth inhibition in assay [1] is 55% (active) and 82% (active); in assay [4], 100% (active) and 101% (active). In addition, the inhibition is 35% and 42% in assay [2]; 0% in assay [3]. In addition, the outcome in assay [5], in assay [6], in assay [7] and in assay [8] was inactive.
For the compound `CS(=O)(=O)Nc1ccc2[nH]cc(C3CCN(CC4CCN(C(=O)/C=C/c5ccc(Cl)c(Cl)c5)CC4)CC3)c2c1`, the values for the growth inhibition in assay [1] and in assay [4] were 92% (active) and 101% (active), respectively. For the same compound, the inhibition is 27% in assay [2] and -5% in assay [3]. Also, the result in assay [5], in assay [6], in assay [7] and in assay [8] was inactive.
Take `O=C(/C=C/c1cccs1)NC1CCC(CN2CCC(c3c[nH]c4ccccc34)CC2)CC1` (centres undefined): the growth inhibition was 29% in assay [1] and 82% (active) in assay [4]. Moreover, the inhibition was 33% in assay [2] and -1% in assay [3]. In addition, the outcome in assay [5], in assay [6], in assay [7] and in assay [8] was inactive.
Take `CC(Cc1ccc(-c2nc3ccccc3[nH]2)cc1)NCC(O)c1cccc(C(F)(F)F)c1` (centres undefined): the growth inhibition in assay [1] is 90% (active); in assay [4], 97% (active). Also, the results for the inhibition in assay [2] and in assay [3] were 33% and 4%, respectively. Besides, the outcome in assay [5], in assay [6], in assay [7] and in assay [8] was inactive.
Take `C[C@H](Cc1ccc(OCCCCCCOc2ccccc2)cc1)NC[C@@H](O)c1cc(Br)no1`: the growth inhibition in assay [1] was 70% (active); in assay [4], 94% (active). For the same compound, the inhibition in assay [2] was 21%; in assay [3], 5%. Further, the result in assay [5], in assay [6], in assay [7] and in assay [8] was inactive.
Take `CO/C(=C\C=C\c1cc2cc(Cl)c(Cl)cc2[nH]1)C(=O)N[C@H]1CN2CCC1CC2`: the growth inhibition in assay [1] was 36%; in assay [4], 82% (active). In addition, the inhibition in assay [2] was 43%; in assay [3] it was -2%. For the same compound, the outcome in assay [5], in assay [6], in assay [7] and in assay [8] was inactive.
For `O=C(/C=C/c1ccc(Cl)c(Cl)c1)NCCCCCN1C2CCC1CC(c1c[nH]c3ccccc13)C2` (centres undefined), the values for the growth inhibition in assay [1] and in assay [4] were 4% and 98% (active), respectively. Further, the inhibition in assay [2] is 54% (active); in assay [3], -1%. Also, the result in assay [5], in assay [6], in assay [7] and in assay [8] was inactive.
As to `CN(C)c1cccc(NC(=O)NC2N=C(c3ccccc3)c3ccccc3N(CC(=O)N(C)c3ccccc3)C2=O)c1` (centres undefined), the values for the growth inhibition in assay [1] and in assay [4] were 80% (active) and 99% (active), respectively. Moreover, the figures for the inhibition in assay [2] and in assay [3] were 1% and 4%, respectively. In addition, the result in assay [5], in assay [6], in assay [7] and in assay [8] was inactive.
Consider `CC(Cc1ccc(SCCSc2ccccc2)cc1)NCC(O)c1cccc(Cl)c1` (centres undefined), for which the growth inhibition is 96% (active) in assay [1] and 98% (active) in assay [4]. Moreover, the inhibition is 4% in assay [2] and -7% in assay [3]. Besides, the outcome in assay [5], in assay [6], in assay [7] and in assay [8] was inactive.
As for `CC(=O)N(Cc1cccc(-c2cccc(CNCCc3ccccc3)c2)c1)C1CCN(Cc2ccccc2)CC1`, the growth inhibition is 57% (active) in assay [1] and 100% (active) in assay [4]. In addition, the values for the inhibition in assay [2] and in assay [3] were 22% and -3%, respectively. Besides, the result in assay [5], in assay [6], in assay [7] and in assay [8] was inactive.
Take `N#Cc1c(F)cc(N2CCC(NCC[C@H](N)Cc3ccc(F)c(F)c3)CC2)cc1F`: the growth inhibition was 26% in assay [1] and 102% (active) in assay [4]. The values for the inhibition in assay [2] and in assay [3] were 70% (active) and 4%, respectively. Further, the outcome in assay [5], in assay [6], in assay [7] and in assay [8] was inactive.
Regarding `COC(=O)c1ccc(CC(C)NCC(O)c2cccc(Cl)c2Cl)cc1` (centres undefined), the growth inhibition in assay [1] and in assay [4] was 98% (active) throughout. In addition, the inhibition in assay [2] is -1%; in assay [3], -6%. Further, the outcome in assay [5], in assay [6], in assay [7] and in assay [8] was inactive.
`CCOC(=O)c1c(C)n(C2CCCCCC2)c2cc(Br)c(O)cc12`: the growth inhibition in assay [1] is 45%; in assay [4], 87% (active). Also, the inhibition in assay [2] and in assay [3] was -1% in each case. Besides, the result in assay [5], in assay [6], in assay [7] and in assay [8] was inactive.
For `O=C(/C=C/c1ccc(Cl)c(Cl)c1)N1CCC(CN2CCC(c3c[nH]c4ccc(O)cc34)CC2)CC1`, the growth inhibition is 100% (active) in assay [1] and 101% (active) in assay [4]. For the same compound, the inhibition was 44% in assay [2] and -7% in assay [3]. Moreover, the result in assay [5], in assay [6], in assay [7] and in assay [8] was inactive.
In the case of `CC(C)CNCc1cccc(-c2ccccc2CN(C(=O)Nc2ccccc2)C2CCN(Cc3ccccc3)CC2)c1`, the growth inhibition in assay [1] is 68% (active); in assay [4] it was 100% (active). In addition, the figures for the inhibition in assay [2] and in assay [3] were 36% and -2%, respectively. Besides, the outcome in assay [5], in assay [6], in assay [7] and in assay [8] was inactive.
As for `C[C@@H](NC(C)(C)C)[C@H](O)c1ccc(Cl)c(C(F)(F)F)c1`, the growth inhibition in assay [1] and in assay [4] was 97% (active) each time. For the same compound, the inhibition in assay [2] was -1%; in assay [3], -6%. The outcome in assay [5], in assay [6], in assay [7] and in assay [8] was inactive.
Consider `CC(C)n1ncc2c(C(=O)Nc3ccc(C#N)c(Cl)c3)cc(C3CC3)nc21`, for which the growth inhibition in assay [1] was 15%; in assay [4] it was 93% (active). Moreover, the inhibition is 20% in assay [2] and 2% in assay [3]. The outcome in assay [5], in assay [6], in assay [7] and in assay [8] was inactive.
In the case of `O=P(O)(O)Oc1c(Br)cc(Br)cc1-c1cc(Br)cc(Br)c1O`, the values for the growth inhibition in assay [1] and in assay [4] were -2% and 97% (active), respectively. In addition, the values for the inhibition in assay [2] and in assay [3] were 10% and -4%, respectively. Also, the result in assay [5], in assay [6], in assay [7] and in assay [8] was inactive.
As for `COc1cccc(C2(NC[C@@H](O)[C@H](Cc3ccccc3)NC(=O)c3ccccc3)CCCCC2)c1`, the results for the growth inhibition in assay [1] and in assay [4] were 67% (active) and 97% (active), respectively. In addition, the figures for the inhibition in assay [2] and in assay [3] were 14% and -2%, respectively. For the same compound, the result in assay [5], in assay [6], in assay [7] and in assay [8] was inactive.
`CN(CC(=O)N1CCN(S(=O)(=O)c2cccc(Cl)c2)CC1CN1CCCC1)c1ccc(Cl)c(Cl)c1` (centres undefined): the values for the growth inhibition in assay [1] and in assay [4] were 32% and 89% (active), respectively. For the same compound, the inhibition is 32% in assay [2] and -1% in assay [3]. Moreover, the outcome in assay [5], in assay [6], in assay [7] and in assay [8] was inactive.
